Test results: the supplement of paper PMC12024529

Test system: HEK293 WT BDD-FVIII-Gluc
Assay: secreted FVIII-Gluc luciferase Z-score vs DMSO control; higher = more FVIII-Gluc secretion
Settings: 5 µM
Experimental: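 Natural plant-compound library (480 compounds, ST catalogue IDs) screened on HEK293 cells stably expressing WT BDD-FVIII-Gaussia luciferase fusion at 5 µM. Secreted Gluc activity in the medium is given as a Z-score relative to DMSO controls.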

Compound	secreted FVIII-Gluc luciferase Z-score
CC(C)C1(NC(=O)[C@@H]2C=C3c4cccc5[nH]cc(c45)C[C@H]3N(C)C2)O[C@@]2(O)[C@@H]3CCCN3C(=O)[C@H](Cc3ccccc3)N2C1=O (some centres undefined)	1.35
CC(=O)c1c(O)c(C)c(O)c(Cc2c(O)c3c(c(C(=O)/C=C/c4ccccc4)c2O)OC(C)(C)C=C3)c1O	-1.16
C[C@H]1C(=O)O[C@H]2CCN3CC=C(COC(=O)[C@](C)(O)[C@@]1(C)O)C23 (some centres undefined)	0.0827
Cc1nccc2c1[nH]c1ccccc12	-0.617
CCN1CC2(COC(=O)c3ccccc3N3C(=O)CC(C)C3=O)CC[C@H](OC)[C@@]34C5C[C@@H]6[C@@H](OC)C[C@@](O)(C5[C@H]6OC)[C@](O)([C@@H](OC)C23)[C@@H]14.[O-][Cl+3]([O-])([O-])O (some centres undefined)	0.461
NCC(O)c1cccc(O)c1 (centres undefined)	0.434
CN(C)[C@@H]1C(=O)C(C(N)=O)=C(O)[C@@]2(O)C(=O)C3=C(O)c4c(O)cccc4[C@@](C)(O)[C@H]3C[C@@H]12	0.496
Cc1ccc2[nH]c(CCN)cc2c1	1.37
COc1ccc(CC2c3cc(OC)c(OC)cc3CCN2C)cc1OC (centres undefined)	-1.36
C=CCCN1C[C@@H]2C[C@@H](C1)c1cccc(=O)n1C2	-0.00507
c1cc2c(cc1C1OCC3C(c4ccc5c(c4)OCO5)OCC13)OCO2 (centres undefined)	-0.0258
CC(C)(C)[C@]1(O)C[C@@H]2OC(=O)C[C@@]23C(=O)O[C@@H]2OC(=O)[C@H](O)[C@]213	-0.32
CC(=O)N1C[C@@H]2C[C@H](C1)c1cccc(=O)n1C2	-0.118
COc1ccc(Cc2nccc3cc(OC)c(OC)cc23)cc1OC	-0.721
CC1=C2C3OC(=O)C(C)C3CC[C@@]2(C)C=CC1=O (some centres undefined)	0.0932
CC(C)[C@@]1(NC(=O)[C@@H]2C[C@@H]3c4cccc5[nH]cc(c45)C[C@H]3N(C)C2)O[C@@]2(O)[C@@H]3CCCN3C(=O)[C@H](Cc3ccccc3)N2C1=O	-0.176
c1cncc(C2CCCCN2)c1 (centres undefined)	-0.711

Compound	secreted FVIII-Gluc luciferase Z-score
COc1ccc2c(c1OC)C(=O)O[C@H]2[C@@H]1c2cc3c(cc2CCN1C)OCO3	0.0229
C[C@@H]1C[C@@H]([C@H](O)CC2CC(=O)NC(=O)C2)C(=O)[C@@H](C)C1	-7.2
CC1CC[C@@]2(NC1)O[C@H]1C[C@H]3[C@@H]4CC=C5C[C@@H](O)CC[C@]5(C)[C@H]4CC[C@]3(C)[C@H]1[C@@H]2C (some centres undefined)	-1.02
CNC1C2CN3CCC(O2)C13 (centres undefined)	-1.02
CC(C)C[C@H]1C(=O)N2CCC[C@H]2[C@]2(O)O[C@](NC(=O)[C@@H]3C=C4c5cccc6[nH]cc(c56)C[C@H]4N(C)C3)(C(C)C)C(=O)N12	0.241
C/C=C1/CN2CC[C@]34C(=C(C=O)[C@H]1C[C@H]23)Nc1ccccc14	0.372
C/C=C1/C[C@@H](C)[C@](O)(CO)C(=O)OCC2=CCN3CC[C@@H](OC1=O)[C@@H]23	-1.37
C[C@]12CC[C@H](O)CC1=CC[C@@H]1[C@@H]2CC[C@]2(C)C(=O)CC[C@@H]12	1.29
CNC(=O)Oc1ccc2c(c1)C1(C)CCN(C)C1N2C (centres undefined)	0.602
OC[C@@H]1CCCN2CCCC[C@H]12	-0.141
CO[C@]12C[C@@H](COC(=O)c3cncc(Br)c3)CN(C)[C@@H]1Cc1cn(C)c3cccc2c13	0.94
COc1ccc2c(c1)[nH]c1c(C)nccc12	-2.87
CC[C@H]1C2C[C@H]3[C@@H]4N(C)c5ccccc5[C@]45C[C@@H](C2[C@H]5O)N3[C@@H]1O (some centres undefined)	0.504
CCC1CN2CCC1CC2C(O)c1ccnc2ccc(OC)cc12 (centres undefined)	-0.168
C[N+]1=Cc2cc3c(cc2CC1)OCO3	0.204
CC(C)[C@H]1C(=O)N2CCC[C@H]2[C@]2(O)OC(NC(=O)[C@@H]3C=C4c5cccc6[nH]cc(c56)C[C@H]4N(C)C3)(C(C)C)C(=O)N12 (some centres undefined)	0.939
C=C[C@H]1CN2CCC1C[C@@H]2[C@@H](O)c1ccnc2ccccc12 (some centres undefined)	-0.283
